Experimental data published in PubChem BioAssay (NCI).
This is part of a sample that, as a whole, favours compounds with a hit. Of some 83,000 tested, about 20% had one in any assay.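 Plates (96-well) were seeded with cells, treated with compound at one concentration, and incubated for 48 hours before percent growth was determined.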 Activity calls are given as the source filed them. Rule for the calls: active = growth percent below 10; inactive = the rest.

Assays:
Assay in all cases: NCI-60 one-dose screen, 48 h (100 = growth as untreated, 0 = no growth, -100 = all killed)
NCI-H522 lung = settings: 10 µM unless noted
A549/ATCC NSCLC = settings: 10 µM unless noted
COLO 205 colon = settings: 10 µM
SNB-75 CNS = settings: 10 µM unless noted
SNB-19 CNS = settings: 10 µM unless noted
EKVX NSCLC = settings: 10 µM unless noted
UO-31 renal = settings: 10 µM unless noted
TK-10 renal = settings: 10 µM unless noted
CAKI-1 renal = settings: 10 µM unless noted
MOLT-4 leukemia = settings: 10 µM
OVCAR-8 ovarian = settings: 10 µM unless noted
OVCAR-5 ovarian = settings: 10 µM unless noted
SK-OV-3 ovarian = settings: 10 µM unless noted
T-47D breast = settings: 10 µM unless noted
MDA-MB-435 melanoma = settings: 10 µM unless noted
HT29 colon = settings: 10 µM unless noted
ACHN renal = settings: 10 µM unless noted
RPMI-8226 leukemia = settings: 10 µM unless noted
HOP-92 NSCLC = settings: 10 µM unless noted

Compound | growth (NCI-H522 lung) | growth (A549/ATCC NSCLC) | growth (COLO 205 colon) | growth (SNB-75 CNS) | growth (SNB-19 CNS) | growth (EKVX NSCLC) | growth (UO-31 renal) | growth (TK-10 renal) | growth (CAKI-1 renal) | growth (MOLT-4 leukemia) | growth (OVCAR-8 ovarian) | growth (OVCAR-5 ovarian) | growth (SK-OV-3 ovarian) | growth (T-47D breast) | growth (MDA-MB-435 melanoma) | growth (HT29 colon) | growth (ACHN renal) | growth (RPMI-8226 leukemia) | growth (HOP-92 NSCLC)
COc1cc(C2=NN(c3ccccc3)C(c3sc(N(CCCl)CCCl)nc3Cl)C2)cc(OC)c1OC (configuration not stated) | 69.1% (inactive) | 83% (inactive) | 90.6% (inactive) | 69.2% (inactive) | 86.4% (inactive) | 78.9% (inactive) | 75.5% (inactive) | 102% (inactive) | 64% (inactive) | 70.9% (inactive) | 90.4% (inactive) | 99.5% (inactive) | 77.7% (inactive) | 68.7% (inactive) | 101% (inactive) | – | – | – | –
c1ccc2nc(OCCN3CC3)ccc2c1 | 47.1% (inactive) | 74.1% (inactive) | 68.1% (inactive) | 77% (inactive) | 87% (inactive) | 80.7% (inactive) | 59.4% (inactive) | 108% (inactive) | – | – | – | 86.2% (inactive) | 96.7% (inactive) | 80.3% (inactive) | 83.3% (inactive) | 43.8% (inactive) | 88% (inactive) | 9.61% (active) | –
Nc1c(Br)cc2c3c(cccc13)-c1ccccc1-2 | – | – | 88.2% (inactive) | 60.9% (inactive) | 92.9% (inactive) | 53.1% (inactive) | – | – | 57.4% (inactive) | 53.8% (inactive) | 70.9% (inactive) | 76.8% (inactive) | 87.7% (inactive) | 38.6% (inactive) | 78.8% (inactive) | 103% (inactive) | 75.7% (inactive) | – | 25% (inactive)
N#C[Se]CCN1C(=O)C2C(C1=O)[C@H]1C=C[C@@H]2S1 (some centres not stated) | – | -19.3% (active) | – | – | -19.1% (active) | -51.6% (active) | -90.7% (active) | -65.3% (active) | -98.7% (active) | 4.47% (active) | -19.3% (active) | 14.7% (inactive) | 4.59% (active) | 70.7% (inactive) | – | 5.94% (active) | -2.15% (active) | -10.4% (active) | -46.3% (active)
Cc1cc([N+](=O)[O-])c(Cl)cc1NS(=O)(=O)c1ccccc1 | – | – | 91.9% (inactive) | 64.1% (inactive) | 79.1% (inactive) | – | – | 110% (inactive) | 63.7% (inactive) | 74.5% (inactive) | 78.1% (inactive) | 83.5% (inactive) | 96% (inactive) | 59.5% (inactive) | 58.4% (inactive) | 82.1% (inactive) | 83.1% (inactive) | 37.3% (inactive) | -3.58% (active)
CC1=C(SCCC(=O)OCC(=O)NCCC[Te]c2ccccc2)C(=O)c2ccccc2C1=O | -6.75% (active) | 0.0697% (active) | 47.6% (inactive) | 19.2% (inactive) | 9.54% (active) | -3.84% (active) | -0.644% (active) | – | 27.4% (inactive) | 0.655% (active) | – | -0.604% (active) | -36.8% (active) | 18.9% (inactive) | 4.67% (active) | – | 12.4% (inactive) | -8.41% (active) | –
Fc1ccc(C2=NN(c3ccccc3)C(c3sc(N(CCCl)CCCl)nc3Cl)C2)cc1 (configuration not stated) | 64.2% (inactive) | 86.3% (inactive) | 88.6% (inactive) | 68.7% (inactive) | – | 84% (inactive) | 67.6% (inactive) | 117% (inactive) | 62.2% (inactive) | 65.4% (inactive) | 87.5% (inactive) | 91.5% (inactive) | – | – | 93.9% (inactive) | 81.2% (inactive) | 79.4% (inactive) | – | –
COC(C)(C)CCC[C@H](C)C/C=C/C(C)=C/C(=O)OC(C)C | 69.1% (inactive) | 98.5% (inactive) | 107% (inactive) | 118% (inactive) | 109% (inactive) | 78.1% (inactive) | 84.9% (inactive) | – | 85.4% (inactive) | 90% (inactive) | 98.2% (inactive) | 128% (inactive) | 92% (inactive) | 75.7% (inactive) | 97.4% (inactive) | 88% (inactive) | 109% (inactive) | 62.9% (inactive) | –
S=P(NC1CCCCC1)(N1CC1)N1CC1 | 106% (inactive) | 101% (inactive) | 179% (inactive) | 93.2% (inactive) | 113% (inactive) | 102% (inactive) | 94.1% (inactive) | 116% (inactive) | 95.1% (inactive) | – | 104% (inactive) | 104% (inactive) | 131% (inactive) | 106% (inactive) | 110% (inactive) | 101% (inactive) | 103% (inactive) | 76.7% (inactive) | –
CC(N)Cc1ccc(O)cc1 (configuration not stated) | 105% (inactive) | 103% (inactive) | 128% (inactive) | 107% (inactive) | 114% (inactive) | 107% (inactive) | 79.3% (inactive) | 98.3% (inactive) | – | 83.4% (inactive) | 101% (inactive) | 104% (inactive) | 105% (inactive) | 98.3% (inactive) | 106% (inactive) | 98.4% (inactive) | 108% (inactive) | 98.3% (inactive) | –
CNC(C)Cc1ccccc1 (configuration not stated) (tested in a mixture with another compound) | 82.4% (inactive) | 92.3% (inactive) | 102% (inactive) | 100% (inactive) | 105% (inactive) | – | 82.9% (inactive) | 92.8% (inactive) | 102% (inactive) | 90.6% (inactive) | 113% (inactive) | 88.1% (inactive) | – | 90.5% (inactive) | 104% (inactive) | 107% (inactive) | 95.7% (inactive) | 90.4% (inactive) | –
CCOC(=O)/C(C#N)=C/c1ccc(N(CCCl)CCCl)cc1 | – | 85.2% (inactive) | – | – | 106% (inactive) | – | 79.3% (inactive) | 91.4% (inactive) | -9.24% (active) | 84.7% (inactive) | – | – | 92.6% (inactive) | 80.6% (inactive) | 94.4% (inactive) | 92.5% (inactive) | 72.8% (inactive) | 88.4% (inactive) | 67.6% (inactive)
CCOC(=O)/C=C(\C)Nc1ccc(N/C(C)=C/C(=O)OCC)c2c1Oc1ccccc1O2 | – | – | 121% (inactive) | 103% (inactive) | 115% (inactive) | 89% (inactive) | – | 124% (inactive) | 95.5% (inactive) | – | 96.7% (inactive) | 106% (inactive) | 107% (inactive) | – | 101% (inactive) | 112% (inactive) | 104% (inactive) | 83.2% (inactive) | 79% (inactive)
COc1cc2c(cc1OC)CN(C)C(C)C2 (configuration not stated) | 82.3% (inactive) | 93.6% (inactive) | 102% (inactive) | 87.3% (inactive) | 99% (inactive) | 109% (inactive) | 93% (inactive) | 101% (inactive) | 101% (inactive) | – | 105% (inactive) | 101% (inactive) | 103% (inactive) | 97.3% (inactive) | 101% (inactive) | 93.2% (inactive) | 106% (inactive) | 105% (inactive) | –
C[C@]12CC[C@@H]3C4=C(CC[C@H]3[C@@H]1CC[C@@H]2O)CC(=O)CC4 | 90.8% (inactive) | 98.4% (inactive) | 117% (inactive) | 101% (inactive) | 95.2% (inactive) | 72% (inactive) | 92% (inactive) | 113% (inactive) | 92% (inactive) | 89% (inactive) | – | – | 114% (inactive) | – | – | 105% (inactive) | 104% (inactive) | 91.8% (inactive) | –
O=CC(Br)C(Br)c1ccccc1 (configuration not stated) | 98% (inactive) | 97.6% (inactive) | 123% (inactive) | 92.6% (inactive) | 96% (inactive) | – | 74.1% (inactive) | 106% (inactive) | 92.9% (inactive) | 16.6% (inactive) | 85.6% (inactive) | 98% (inactive) | 109% (inactive) | 37.2% (inactive) | 99.3% (inactive) | 71.4% (inactive) | 86.2% (inactive) | 89% (inactive) | –
CCCCNCCc1ccccn1 | 86.9% (inactive) | 100% (inactive) | 117% (inactive) | 104% (inactive) | 113% (inactive) | 120% (inactive) | 88.4% (inactive) | 96.8% (inactive) | – | – | 102% (inactive) | 101% (inactive) | 119% (inactive) | – | 109% (inactive) | 102% (inactive) | 101% (inactive) | 90.2% (inactive) | –
O=[As]c1ccc(C(=O)c2ccc(Oc3ccccc3)cc2)cc1 (configuration not stated) | -95.4% (active) | -94.8% (active) | – | -92% (active) | – | -80.8% (active) | -84.6% (active) | -98.8% (active) | -53.7% (active) | -25.2% (active) | -97.3% (active) | -95.4% (active) | – | -47.2% (active) | -52% (active) | -77.6% (active) | – | -49.2% (active) | –
CCN(CC)c1ccc(C=C2C(=O)NC(=S)NC2=O)cc1 | 86.5% (inactive) | 89.2% (inactive) | – | 75.8% (inactive) | 88.9% (inactive) | 99.5% (inactive) | 76.1% (inactive) | 108% (inactive) | 91.8% (inactive) | 81% (inactive) | 93% (inactive) | 95.1% (inactive) | 94.1% (inactive) | 78% (inactive) | 98.1% (inactive) | – | 95.7% (inactive) | -18.9% (active) | –
O=[N+]([O-])c1ccccc1N1CCNCC1 | 88.6% (inactive) | – | 104% (inactive) | 92.5% (inactive) | 102% (inactive) | 104% (inactive) | 84.6% (inactive) | 96.2% (inactive) | 94.1% (inactive) | 103% (inactive) | 107% (inactive) | 94% (inactive) | – | -4.84% (active) | 103% (inactive) | 85.4% (inactive) | 105% (inactive) | 118% (inactive) | –
O=C1NC(=O)C(CN2C(=O)C3(c4ccccc42)[C@H](Cl)C(=O)N3c2ccccc2)C(=O)N1 (some centres not stated) | 51.4% (inactive) | 77.3% (inactive) | 102% (inactive) | 52.7% (inactive) | 88.6% (inactive) | 79.3% (inactive) | – | 121% (inactive) | 85.7% (inactive) | 62.5% (inactive) | 92.3% (inactive) | 84.6% (inactive) | 83.1% (inactive) | 38.1% (inactive) | 104% (inactive) | – | 88.7% (inactive) | 63.1% (inactive) | –
